hgDAF12 agonist: H. glycines DAF-12 receptor agonists, primary screen, cell-based, luminescence, HEK293, GAL4 fusion, UAS-luciferase. Nuclear hormone receptor DAF-12 (Heterodera glycines), GAL4 fusion. HEK293 GAL4-hgDAF12 UAS-luciferase reporter, agonist luminescence; normalized to butyrate control. activation, % at 6.8 µM. 1.8% of 370,000 active. AID 687014, 2013;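 active means activation above a cutoff set at the mean of all screened compounds plus 3 SD, cut at about 10% in these data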
ssDAF-12 act: S. stercoralis DAF-12 nuclear receptor activators, primary screen, cell-based, luminescence, HEK293, GRIP1 co-expression, lit1-tk-luc. 1% of 370,000 active. AID 652126, 2013. HEK293 ssDAF-12/GRIP1 lit1-tk-luc reporter; % of 3 µM dafachronic acid response. Nuclear hormone receptor DAF-12 (Strongyloides stercoralis). activation, % at 6.8 µM;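 active means activation above the mean over all tested compounds plus 3 SD, cut at about 0.9% in these data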
SMARCA2 act: SMARCA2 (BRM) function activators, primary screen, cell-based, luminescence, high throughput. MG213 cells, MMTV-luciferase reporter, dexamethasone, overnight. activation, % at 9.1 µM. 1% of 370,000 active. AID 652017, 2013; in the data active means activation above about 7.8%
DAX1 inh-1: DAX1 (NR0B1) inhibitors on StAR promoter, primary screen, cell-based, luminescence, SF-1 (NR5A1), full-length DAX-1; 1.1% of 370,000 active; inhibition, % at 6.8 µM; AID 652010, 2013; HEK293T StAR-luciferase reporter, SF-1/DAX-1 repression relief;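 active means inhibition above the mean over all tested compounds plus 3 SD, cut at about 3.6% in these data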;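 further: higher inhibition means more luminescence from relief of DAX-1 repression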
DAX1 inh-2: DAX1 (NR0B1) inhibitors, primary screen, cell-based, HEK293, Gal4-DAX1, luciferase luminescence; Nuclear receptor subfamily 0 group B member 1 (Homo sapiens), P51843; HEK293 Gal4-DAX1 luciferase reporter; inhibition, % at 6.75 µM; 0.99% of 340,000 active;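 active means inhibition above the mean over all tested compounds plus 3 SD, cut at about 4.2% in these data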;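 further: inhibition shows as a rise in luminescence from relieved DAX1 repression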
Target sequence (P51843 207-470 limits assumed): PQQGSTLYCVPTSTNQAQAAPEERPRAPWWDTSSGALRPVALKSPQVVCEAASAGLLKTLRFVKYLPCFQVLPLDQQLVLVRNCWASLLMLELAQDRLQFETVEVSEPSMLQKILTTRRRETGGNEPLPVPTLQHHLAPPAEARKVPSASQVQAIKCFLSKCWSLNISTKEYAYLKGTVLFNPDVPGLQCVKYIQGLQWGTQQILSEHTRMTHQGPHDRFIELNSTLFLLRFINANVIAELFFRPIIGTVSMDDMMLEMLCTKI
hcDAF12 agonist: H. contortus DAF-12 nuclear receptor activators, primary screen, cell-based, luminescence, HEK293, lit1-tk-luc reporter; 1.4% of 370,000 active; HEK293 hcDAF-12 lit1-tk-luc reporter; 0% DMSO, 100% Δ7-dafachronic acid; activation, % at 6.8 µM;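 active means activation above the mean of all tested compounds plus 3 SD, cut at about 5.5% in these data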
A number is an active result; 0 = inactive; - = not tested or not shown. Only some compounds are listed: those with a hit (about 4.8% of all), similar ones and a draw of the others.

SMILES	hgDAF12 agonist	ssDAF-12 act	SMARCA2 act	DAX1 inh-1	DAX1 inh-2	hcDAF12 agonist
CCc1nc(N)nc(N)c1-c1ccc(Cl)c(N=[N+]=[N-])c1	0	0	0	0	0	0
COc1ccc(-c2noc(-c3ccc(Cl)cc3[N+](=O)[O-])n2)cc1OC	0	0	0	0	0	5.7
CCn1c(NCc2cccs2)nc2ccccc21	0	0	0	0	0	0
COc1ccc(/C=N/NC(=O)c2ccoc2C)cc1COc1ccc(Cl)cc1	0	1.3	0	0	0	0
O=C(Cc1ccccc1[N+](=O)[O-])NC1CCN(Cc2ccccc2)CC1	0	1.5	0	0	0	0
C(=C\c1ccccn1)/c1ccccn1	0	0	0	0	0	0
COc1ccc(-c2nnc(-c3ccc(F)cc3)o2)cc1	0	0	0	0	0	0
COc1cc(C2C3=C(COC3=O)Oc3cc4c(cc32)OCO4)cc(OC)c1OC (centres undefined)	0	0	0	0	0	0
CC(=O)C1=C(O)C(=O)N(CCc2c[nH]c3ccccc23)C1c1ccc(O)cc1 (centres undefined)	0	0	0	0	4.4	0
COc1c(Cl)cnn(-c2cccc(C)c2)c1=O	0	0	0	0	0	0
O=C(Cn1nnc2ccccc2c1=O)Nc1ccc(S(=O)(=O)N2CCOCC2)cc1	0	0	0	0	0	0
O=C(Nc1ccccc1)c1cc(-c2ccccc2Cl)no1	0	0	0	0	4.3	0
COC(=O)CN1C(=O)C(O)(CC(=O)c2ccc(C)cc2)c2cc(Br)ccc21 (centres undefined)	0	0	0	0	4.5	0
Nc1c(Cl)ncnc1N/N=C/c1ccc2ccccc2n1	0	0	0	0	0	0
O=C(Nc1nc2c(s1)CCCC2)c1ccc(Br)s1	0	0	0	0	0	6.2
O=C1/C(=C\c2ccc([N+](=O)[O-])cc2)CCc2ccccc21	11	0	0	0	0	0
COc1ccc(NC(=O)c2ccccn2)cc1OC	12	0	0	0	4.4	0
COc1ccccc1OCCSc1nc2ccccc2n1CC(O)CO (centres undefined)	0	0	0	0	4.7	0
CCN(CC(=O)Nc1ccc2c(c1)OCCO2)C(=O)c1cccc(S(=O)(=O)N2CCOCC2)c1	0	0	0	0	0	0
CCOC(=O)C1CCN(S(=O)(=O)c2c(Cl)ccc3nonc23)CC1	0	0	0	0	0	0
O=[N+]([O-])c1ccc(/C=C/C2=NN(c3ccccc3)C(c3ccco3)C2)cc1 (centres undefined)	0	0	0	0	0	0
O=C(Nc1ccc(-c2nc3ccccc3s2)c(O)c1)C1=COCCO1	0	0	0	0	4.9	0
O=C(NCCc1ccccc1)C1CCCN(c2nc3ccccc3s2)C1 (centres undefined)	0	0	0	0	0	0
COc1ccc(C(=O)Cn2cnc3ccccc3c2=O)c(OC)c1	0	0	0	3.6	0	0
CN(CC(=O)Nc1cccc(F)c1)C(=O)CNS(=O)(=O)c1ccc(N(C)C)c([N+](=O)[O-])c1	0	0	0	0	4.4	0
COC(=O)c1ccc(NC(=O)CSc2ccccn2)cc1	0	0	0	0	0	0
CC(C)(C)S(=O)(=O)c1ccsc1C(=O)O	0	0	0	0	0	0
COc1cccc(CNC(=O)CN2C(=O)CC(c3ccccc3)=Nc3ccccc32)c1	0	0	0	0	0	0

High-throughput results: PubChem BioAssay, The Scripps Research Institute Molecular Screening Center
